Laboratory results reported in PubChem BioAssay (NCATS).
Inconclusive results are not listed. Active and inactive are the calls of the source. Unless noted, calls follow the shape of the dose curve; as a rule, active = well fitted curve in the direction sought with a large enough effect; inconclusive = small, poorly fitted or top-dose-only effect, or another doubt; inactive = no such curve, though single readings can be large; an effect the other way counts as inactive or inconclusive.

How the values were obtained:
[1] = qHTS to identify inhibitors of the type 1 interferon - major histocompatibility complex class I in skeletal muscle: primary screen against the NCATS Pharmaceutical Collection (AID 1347407);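 also: luminescence of HiBiT knocked into endogenous HLA-B as interferon-induced MHC class I level; % is scaled to controls: 0 for no effect and ±100 for the full control effect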
Method in brief: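 Cells were seeded with 4 ng/ml IFN-beta, incubated 1 h, then dosed with compounds over eight 1:5 steps up to 46 uM final. After 24 h at 37 C, HiBiT lytic reagent was added and luminescence read after 10 min lysis in the dark.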

[2] = target: Protein phosphatase 1D (Homo sapiens) (UniProt O15297); assay: RapidFire Mass Spectrometry qHTS Assay for Modulators of WT P53-Induced Phosphatase 1 (WIP1) (AID 1347424); also: potency is read from the fitted curve at half-maximal effect;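 as to activity change, negative = inhibition: series mostly up to about 63 µM; plate controls were DMSO wells for no effect and GSK830371 inhibitor control at 10 µM for full effect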
Sequence of Protein phosphatase 1D (Homo sapiens) (O15297 whole entry, looked up): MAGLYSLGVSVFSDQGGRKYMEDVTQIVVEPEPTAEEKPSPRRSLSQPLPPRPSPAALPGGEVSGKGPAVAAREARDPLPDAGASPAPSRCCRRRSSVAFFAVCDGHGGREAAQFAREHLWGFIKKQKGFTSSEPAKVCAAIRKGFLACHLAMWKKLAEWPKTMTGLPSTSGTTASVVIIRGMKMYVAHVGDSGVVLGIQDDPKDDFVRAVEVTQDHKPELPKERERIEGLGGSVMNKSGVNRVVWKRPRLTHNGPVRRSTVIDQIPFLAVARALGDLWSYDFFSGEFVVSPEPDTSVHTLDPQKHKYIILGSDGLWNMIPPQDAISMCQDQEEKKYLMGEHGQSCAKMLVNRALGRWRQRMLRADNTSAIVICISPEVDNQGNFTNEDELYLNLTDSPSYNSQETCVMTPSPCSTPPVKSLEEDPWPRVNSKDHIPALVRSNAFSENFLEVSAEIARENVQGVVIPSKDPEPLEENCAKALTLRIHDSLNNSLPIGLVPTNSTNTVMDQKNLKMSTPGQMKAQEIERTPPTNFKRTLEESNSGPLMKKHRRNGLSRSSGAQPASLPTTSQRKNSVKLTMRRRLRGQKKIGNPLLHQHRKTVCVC
Method in brief: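 RapidFire MS readout of dephosphorylated VEPPL-S-QETFS product, with 1 uM isotope-labelled peptide standard. Reaction: 10 nM WIP1, 2 uM phosphopeptide substrate, 5 min, room temperature, after 1 h compound preincubation; stopped with 0.5% formic acid.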

[3] = target: Protein phosphatase 1D (Homo sapiens) (UniProt O15297); assay: Rhodamine-PBP qHTS Assay for Modulators of WT P53-Induced Phosphatase 1 (WIP1) (AID 1347425); also: % of control where 0% means no effect
Method in brief: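 Read-out: Rhodamine-PBP fluorescence (ex 525/em 598 nm) for released Pi, read each minute for 11 min after adding 10 uM VEPPL-pS-QETFS; signal taken as f1 minus pre-substrate f0. Enzyme 5 nM WIP1 with 1 hr room-temperature compound preincubation.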

[4] = Primary qHTS for inhibitors of La Crosse Virus (LACV) - induced cell death in SH-SY5Y cells (AID 1508616);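 also: top concentration of the series differs between compounds; 0% = infected DMSO wells and 100% = uninfected DMSO wells; higher means more rescue of cells from virus-induced death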
Method in brief: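 Screening measures cell viability in LACV-infected SH-SY5Y cultures. Compound was added before virus (0.01 MOI), and ATP was detected by luminescence 6 days later.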

[5] = Primary qHTS for small molecule stabilizers of the endoplasmic reticulum resident proteome: Secreted ER Calcium Modulated Protein (SERCaMP) assay (AID 1508630); also: potency is read from the fitted curve at half-maximal effect; as to activity change, negative = inhibition: % is scaled to controls: 0 for no effect and ±100 for the full control effect
Method in brief: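 The SH-SY5Y reporter protocol was run at 3 concentrations up to 38.3 uM (primary) or 11 concentrations (follow-up): 16 h compound, 100 nM thapsigargin for 4 h, then extracellular luciferase luminescence.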

[6] = A High-Content qHTS Against Drug Library for the Identification of Small Molecules that Inhibit DYT1 Early Onset Primary Dystonia-Associated Cell Pathology (AID 1645839; calls by dose curve; also: potency is read from the fitted curve at half-maximal effect)
Method in brief: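 Cells were seeded and left for 24 h, then dosed with compound alongside tetracycline induction of mutant EGFP-TorsinA. They were incubated for 48 h, fixed in 4% paraformaldehyde, permeabilized and imaged for mislocalization (%pathology) and cell count.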

[7] = Counterscreen qHTS for small molecule stabilizers of the endoplasmic reticulum resident proteome: GLuc-NoTag assay (AID 1508627);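 also: SH-SY5Y cells given compound then 100 nM thapsigargin to empty ER calcium; series mostly up to about 76 µM; 0% = thapsigargin alone and -100% = DMSO vehicle control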
Method in brief: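 Counterscreen line: SH-SY5Y-GLuc-NoTag. Seed, 5 h; compound, 19 h; thapsigargin 100 nM, 4 h; 37C/5% CO2. Readout: secreted GLuc luminescence, coelenterazine 0.07x final, no lysis.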

[8] = Confirmatory qHTS for small molecule stabilizers of the endoplasmic reticulum resident proteome: Secreted ER Calcium Modulated Protein (SERCaMP) assay (AID 1508628); also: nearly all actives have a fitted effect of over 40% in size; also: potency is read from the fitted curve at half-maximal effect
Method in brief: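 GLuc-SERCaMP-expressing SH-SY5Y cells, pretreated 16 h with compound, are challenged with thapsigargin to empty ER calcium stores; after 4 h, coelenterazine is added directly to the medium and luminescence is imaged.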

[9] = target: Calcium and integrin-binding protein 1 (Homo sapiens) (UniProt Q99828); assay: Primary qHTS for Identification of Calcium Integrin Binding Protein 1 (CIB1) Competitor (AID 1508620);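 also: GST tagged CIB1 binding a fluorescein labelled alphaIIb integrin peptide tracer; top concentration of the series differs between compounds; % is scaled to controls: 0 for no effect and ±100 for the full control effect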
Sequence of Calcium and integrin-binding protein 1 (Homo sapiens) (Q99828 whole entry, looked up): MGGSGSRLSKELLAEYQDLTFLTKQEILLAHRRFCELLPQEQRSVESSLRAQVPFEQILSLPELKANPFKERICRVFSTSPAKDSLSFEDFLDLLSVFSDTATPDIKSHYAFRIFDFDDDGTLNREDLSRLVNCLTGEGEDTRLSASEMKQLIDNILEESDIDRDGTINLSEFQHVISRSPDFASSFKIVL
Method in brief: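 Fluorescence polarization competition: GST-tagged CIB1 (1 uM final) preincubated with compound 15 min at room temperature, then FITC-labelled alphaIIb peptide (100 nM final) added. After 15 min at room temperature, polarization read at Ex 480/Em 540.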

[10] = Cell Viability qHTS for small molecule stabilizers of the endoplasmic reticulum resident proteome (AID 1508629); conditions: cell viability counter-screen, 100 nM thapsigargin for final 4 h;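 also: human SH-SY5Y neuroblastoma cells carrying the GLuc-SERCaMP reporter; compound exposure about 46 h in total before the viability read; % is scaled to controls: 0 for no effect and ±100 for the full control effect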
[11] = qHTS to identify inhibitors of the type 1 interferon - major histocompatibility complex class I in skeletal muscle: primary screen against the NCATS Mechanism Interrogation Plate v5.0 (MIPE) Libary (AID 1347411); also: potency is read from the fitted curve at half-maximal effect; nearly all actives have a fitted effect of over 65% in size
Method in brief: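 IFN-beta-driven (4 ng/ml) HLA-B-HiBit expression in CRISPR-tagged C25cl48 myoblasts; compounds 11-pt, 1:3, max 46 uM, 24 hr exposure; lytic NanoLuc complementation luminescence.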

[12] = target: Calcium and integrin-binding protein 1 (Homo sapiens) (UniProt Q99828); assay: Confirmatory qHTS for Identification of Calcium Integrin Binding Protein 1 (CIB1) Competitor (AID 1508617); also: potency is read from the fitted curve at half-maximal effect; nearly all actives have a fitted effect of over 65% in size
Method in brief: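 Fluorescence polarization competition: CIB1-GST (1 uM final) in 5 mM HEPES pH 7.4, 125 mM NaCl, 5 mM CaCl2, 0.01% Tween20 preincubated 15 min RT with compound (up to 114 uM), then FITC-alphaIIb peptide (100 nM) added, 15 min RT.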

OC1C(O)C(O)C(O)C(O)C1O (stereo not given)
inactive: Potency [1] | Potency [2] | outcome [3] | outcome [4] | Potency [5] | Potency [6]

CCCCCCCCCCCCCCC[C@H](O)[C@@H](N)CO
inactive: Potency [1] | Potency [2] | outcome [3] | outcome [4] | Potency [7] | Potency [8] | activity change, negative = inhibition [5] -27.1% [at 3.88 µM]

Cc1ccc2c(Br)cc(Br)c(O)c2n1
inactive: Potency [1] | Potency [2] | outcome [3] | Potency [9]

CCCCCCCCCCC[C@@H](C[C@@H]1OC(=O)[C@H]1CCCCCC)OC(=O)[C@H](CC(C)C)NC=O
inactive: Potency [1] | Potency [2] | outcome [3] | Potency [9]

CN(C)CCN1C(=O)c2ccccc2N(C)c2ccccc21
inactive: Potency [1] | Potency [2] | outcome [3] | outcome [4] | Potency [9] | Potency [6]

OC(C#CCN1CCCC1)(c1ccccc1)c1ccccc1
inactive: Potency [1] | outcome [3] | outcome [4] | Potency [9] | Potency [5] | Potency [6]

CC(=O)Nc1ncc([N+](=O)[O-])s1
inactive: Potency [1] | outcome [3] | outcome [4] | Potency [9]

CC(=O)Nc1ccc(CC(=O)O)cc1
inactive: Potency [1] | outcome [3] | outcome [4] | Potency [9]

OC[C@H]1O[C@@H](Oc2ccc(O)cc2)[C@H](O)[C@@H](O)[C@@H]1O
inactive: Potency [1] | outcome [3] | outcome [4] | Potency [9] | Potency [5]

COc1cc(C(=O)N2CCCCCCC2)cc(OC)c1OC
inactive: Potency [1] | outcome [3] | outcome [4] | Potency [9] | Potency [5]

CCc1ccc(C(=O)C(C)CN2CCCCC2)cc1 (stereo not given)
inactive: Potency [1] | outcome [3] | outcome [4] | Potency [9] | Potency [5]

Cc1c[nH]c2ccccc12
inactive: Potency [1] | outcome [3] | outcome [4] | Potency [9]

O=C(O)C1(C(=O)O)CCC1.[NH2-].[NH2-].[Pt+2]
inactive: Potency [1] | outcome [4] | Potency [9] | Potency [6]
active: Potency [2] 11.2 µM

Nc1ccc(C(=O)NCC(=O)O)cc1
inactive: Potency [1] | outcome [3] | outcome [4] | Potency [9]

CCC(C(=O)OCCOCCN(CC)CC)c1ccccc1 (stereo not given)
inactive: Potency [1] | outcome [3] | outcome [4] | Potency [9] | Potency [5] | Potency [6]

O=[N+]([O-])c1ccc(/C=N\O)o1
inactive: Potency [1] | outcome [3] | outcome [4] | Potency [9] | Potency [6]

NC(=O)C1(N2CCCCC2)CCN(CCCC(=O)c2ccc(F)cc2)CC1
inactive: Potency [1] | outcome [3] | outcome [4] | Potency [9] | Potency [5] | Potency [6]

CC[C@]12CCCN3CCc4c(n(c5ccccc45)C(=O)C1)[C@@H]32
inactive: Potency [1] | outcome [3] | outcome [4] | Potency [9] | Potency [5]

O=C1C(O)=C(O)C(=O)C(O)=C1O
inactive: Potency [1] | outcome [3] | outcome [4] | Potency [9] | Potency [5] | Potency [6]

COc1cc(C)nc(-n2nc(C)cc2OC)n1
inactive: Potency [1] | outcome [3] | outcome [4] | Potency [9]

O=S(c1cc(Cl)cc(Cl)c1O)c1cc(Cl)cc(Cl)c1O
inactive: Potency [1] | outcome [4] | Potency [9] | Potency [5]
active: Potency [2] 31.6 µM

CC(C)(Cc1c[nH]c2ccccc12)NCC(O)COc1ccccc1C#N (stereo not given)
inactive: Potency [1] | outcome [3] | outcome [4] | Potency [9] | Potency [7] | max response [10] -6.12% | Potency [5]

N#C/C(=C1\SCC(c2ccccc2Cl)S1)n1ccnc1 (stereo not given)
inactive: Potency [1] | outcome [3] | outcome [4] | Potency [9] | Potency [5] | Potency [6]

O=C(CCCN1CC=C(n2c(=O)[nH]c3ccccc32)CC1)c1ccc(F)cc1
inactive: Potency [1] | outcome [3] | outcome [4] | Potency [9] | Potency [6]
active: Potency [5] 25.1 µM

O=C1C(=O)c2ccccc2C(O)=C1C1CCC(c2ccc(Cl)cc2)CC1 (stereo not given)
inactive: Potency [1] | Potency [2] | outcome [3] | Potency [9] | Potency [5] | Potency [6]

NC1CCN(c2nc3c(cc2F)c(=O)c(C(=O)O)cn3-c2ccc(F)cc2F)C1 (stereo not given)
inactive: Potency [1] | outcome [3] | outcome [4] | Potency [9] | Potency [6]

CN1CCN(CCC(=O)N2c3ccccc3Sc3ccc(C(F)(F)F)cc32)CC1
active: Potency [6] 3.16 µM
inactive: Potency [1] | Potency [2] | outcome [3]

CN1CCN(c2c(F)cc3c(=O)c(C(=O)O)cn4c3c2SCC4)CC1
inactive: Potency [1] | outcome [3] | outcome [4] | Potency [9] | Potency [5] | Potency [6]

CCOC(=O)c1c(N)sc2c1CCN(Cc1ccccc1)C2
inactive: Potency [1] | outcome [3] | outcome [4] | Potency [9] | Potency [5] | Potency [6]

COc1cc(C(=S)N2CCOCC2)ccc1O
inactive: Potency [1] | outcome [3] | outcome [4] | Potency [9] | Potency [5] | Potency [6]

Nc1ccc(S(=O)(=O)Nc2cnc3ccccc3n2)cc1
inactive: Potency [1] | outcome [3] | outcome [4] | Potency [9]

O=C(c1ccc(F)cc1)C1CCN(CCn2c(=S)[nH]c3ccccc3c2=O)CC1
inactive: Potency [1] | Potency [2] | outcome [3] | Potency [9] | Potency [6]

N#CCC(=O)NN
inactive: Potency [1] | outcome [3] | outcome [4] | Potency [9]

CC(CNC1CCCCC1)OC(=O)c1ccccc1 (stereo not given)
inactive: Potency [1] | outcome [3] | outcome [4] | Potency [9] | Potency [5] | Potency [6]

CCC1NC(=O)c2cc(S(N)(=O)=O)c(Cl)cc2N1 (stereo not given)
inactive: Potency [1] | outcome [3] | outcome [4] | Potency [9] | Potency [5] | Potency [6]

NS(=O)(=O)c1ccc(Cl)c(S(N)(=O)=O)c1
inactive: Potency [1] | outcome [3] | outcome [4] | Potency [9] | Potency [5]

O=C(CN1CCN(Cc2ccc3c(c2)OCO3)CC1)N1c2ccccc2Sc2ccccc21
inactive: Potency [1] | outcome [3] | outcome [4] | Potency [9] | Potency [5]

CC(C)(C)NCC(O)COc1cccc2c1C[C@H](O)[C@H](O)C2 (stereo not given in full)
inactive: Potency [1] | outcome [3] | outcome [4] | Potency [9] | Potency [5] | Potency [6]

CCOC(=O)c1ccc(N)cc1
inactive: Potency [1] | outcome [3] | outcome [4] | Potency [9] | Potency [5]

CC(=O)OCC1=C(C(=O)O)N2C(=O)[C@@H](NC(=O)CSc3ccncc3)[C@H]2SC1
inactive: Potency [1] | outcome [3] | outcome [4] | Potency [9] | Potency [6]

CCN1/C(=C/C=C/c2sc3ccccc3[n+]2CC)Sc2ccccc21
inactive: Potency [1] | outcome [3] | outcome [4] | Potency [9] | Potency [5]
active: Potency [6] 11.2 µM

CCCCCN=C(N)N/N=C/c1c[nH]c2ccc(OC)cc12
active: Potency [11] 6.58 µM

Oc1ccc(Cl)cc1Cc1cc(Cl)ccc1O
active: Potency [12] 44.7 µM

CCc1oc2ccccc2c1C(=O)c1cc(I)c(O)c(I)c1
active: Potency [12] 35.5 µM

CN1CCC[C@@H]1CCO[C@](C)(c1ccccc1)c1ccc(Cl)cc1
active: Potency [8] 15.8 µM

CN1CCN(C2=Nc3cc(F)ccc3Cc3ccccc32)CC1
active: Potency [8] 39.8 µM
